RORg inh: inhibitors of mouse ROR gamma transcriptional activity; P51450; AID 2551; 310,000 tested, 5.4% active; Potency, µM (series often up to 53.6 µM), usual class: inhibitors; Drosophila S2 Gal4-RORgamma UAS-luciferase reporter, 20 h; also: nearly all actives have a fitted effect of over 60% in size
Target sequence (P51450 whole entry, looked up, the tested form may be a part): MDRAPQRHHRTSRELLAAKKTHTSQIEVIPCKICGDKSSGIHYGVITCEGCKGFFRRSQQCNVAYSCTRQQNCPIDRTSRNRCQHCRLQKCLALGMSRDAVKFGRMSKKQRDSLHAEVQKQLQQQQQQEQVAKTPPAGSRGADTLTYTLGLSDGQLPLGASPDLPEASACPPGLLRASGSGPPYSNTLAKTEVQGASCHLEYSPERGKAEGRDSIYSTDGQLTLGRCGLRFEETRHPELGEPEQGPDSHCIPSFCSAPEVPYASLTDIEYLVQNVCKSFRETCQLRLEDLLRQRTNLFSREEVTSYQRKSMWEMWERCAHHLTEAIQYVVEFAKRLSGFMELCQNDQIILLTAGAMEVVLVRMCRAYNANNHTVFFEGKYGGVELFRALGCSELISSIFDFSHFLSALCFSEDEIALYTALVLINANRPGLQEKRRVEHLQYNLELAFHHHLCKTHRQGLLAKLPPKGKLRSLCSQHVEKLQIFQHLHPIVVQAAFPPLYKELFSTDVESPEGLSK
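In this cell-based reporter format, copper sulfate (700 uM final) drives Gal4–ROR gamma fusion expression from a metallothionein promoter in Drosophila Schneider cells; compounds preincubated 1 hr, reporter read after 20 hr at ambient temperature.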
TDP1 cell noCPT: qHTS for Inhibitors of human tyrosyl-DNA phosphodiesterase 1 (TDP1): qHTS in cells in absence of CPT; DT40 Tdp1-/- hTDP1 cells, no CPT, ATP luminescence, 48 h; Potency, µM (titrated, usually from 46.2 µM), hits mostly inhibitors; 420,000 tested, 15% active; AID 686978, 2013; also: nearly all actives have a fitted effect of over 55% in size
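Camptothecin absent (DMSO only). Human TDP1-complemented DT40 knockout cells, 400 cells/well, 37 °C for minimum 48 hr; ATP measured via CellTiter-Glo, 30 min dark incubation, luminescence.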
TDP1 block: blocks human tyrosyl-DNA phosphodiesterase 1 | Q9NUW8 | recombinant TDP1, AlphaScreen DNA substrate cleavage | Potency, µM (titrated, usually from 130 µM), hits mostly inhibitors | 350,000 tested, 0.28% active; also: nearly all actives have a fitted effect of over 40% in size
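Enzyme-compound mixtures sat 15 min at room temperature, followed by a 5 min reaction with 15 nM final substrate and 10 min with AlphaScreen beads. Recombinant human Tdp1 was used at 1 nM final.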
Gal4-VP16 FLuc: Gal4-VP16 reporter inhibition counter-screen; AID 2546; 310,000 tested, 3.5% active; Potency, µM (series often up to 53.6 µM), hits mostly inhibitors; Drosophila S2 Gal4-VP16 UAS-luciferase, luminescence, 20 h;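 also: Gal4-VP16 expression switched on by copper sulfate through the metallothionein promoter; nearly all actives have a fitted effect of over 50% in size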
TDP1 cell CPT: DT40-hTDP1 cell growth loss with CPT; chicken DT40 Tdp1-/-;hTDP1 cells + 20 nM CPT, ATP luminescence, 48 h; Potency, µM (series often up to 46.2 µM), actives largely listed as inhibitors; 420,000 tested, 12% active; also: nearly all actives have a fitted effect of over 55% in size
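Chicken DT40 Tdp1-/- cells stably complemented with human TDP1 were seeded at 400 cells/well in medium containing 20 nM camptothecin, exposed to pin-transferred compounds, and grown at 37 °C for at least 48 hr. Viability was read as ATP luminescence.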
Numbers stand for hits; 0 = inactive; ? = inconclusive; - = no result shown; [ ] = dose if it differs, or a comment. Most compounds without a hit are left out; they make up all but 19% or so of the library. Calls follow the shape of the dose curve; as a rule, active = well fitted curve in the direction sought with a large enough effect; inconclusive = small, poorly fitted or top-dose-only effect, or another doubt; inactive = no such curve, though single readings can be large; an effect the other way counts as inactive or inconclusive.

SMILES | RORg inh | TDP1 cell noCPT | TDP1 block | Gal4-VP16 FLuc | TDP1 cell CPT
Cc1cc(CNC(=O)c2cccc3c2C(=O)c2ccc(-c4ccc(F)cc4OCc4ccccc4)cc2S3(=O)=O)c(C(F)(F)F)o1 | - | 12µM | 0 | - | ?
COc1ccccc1-c1cc(C(F)(F)F)nc(S(=O)(=O)CCCC(=O)Nc2ccc(F)c(Cl)c2)n1 | - | ? | 0 | - | 0
O=C(NCc1ccccc1Br)c1cccc2c1C(=O)c1ccc(-c3ccc(OC(F)(F)F)cc3)cc1S2(=O)=O | - | 7.3µM | 0 | - | 8.2µM
COC(=O)c1sccc1NC(=S)Nc1ccc(F)cc1F | 5.62µM | 0 | 0 | ? | 0
CCOc1cccc(C(=O)Nc2ccc(-c3nc4cc(C)cc(C)c4o3)cc2)c1 | - | 0 | - | - | 0
CCN1CCCc2cc(CN(CCN3CCOCC3)C(=S)Nc3ccccc3C)ccc21 | 0 | 0 | 0 | 0[10 µM] | 0
Cc1nnc(NCCN2CCOCC2)[nH]c1=O | 0 | 0 | 0 | 0 | 0
CCN(c1ccccc1)S(=O)(=O)c1ccc(Oc2ccccc2C(C)=O)nc1 | - | ? | 0 | - | 0
CCc1ccc(CN(Cc2cn[nH]c2-c2ccc(OC)cc2)C(=O)Nc2ccc(C)c(F)c2)cc1 | - | 18µM | 0 | - | 21µM
CC(C)[C@H](NC(=O)c1ccccc1F)C(=O)NC1CCCCC1 | - | 0 | 0 | - | 0
COc1ccc2[nH]c3c(c2c1)CCN1C(=O)C(CC(=O)NCCN2CCOCC2)C[C@H](C(=O)N2CCCCC2)[C@@]31CCc1ccccc1 (stereo not given in full) | - | ? | 0 | - | ?
COc1ccc(N2C3=[N+](CCCC3)CC2(C)O)cc1 (stereo not given) | 0 | 3.7µM | 0 | 0 | 4.1µM
COC1CCCN(C(=O)c2ccc(OC3CCN(S(=O)(=O)N(C)C)CC3)cc2)C1 (stereo not given) | 0 | ? | 0 | 0 | 0
CCOC(=O)c1ccc(N2C(=O)c3[nH]nc(-c4ccc(OCC)cc4)c3C2c2ccc(OC)cc2OC)cc1 (stereo not given) | - | 18µM | 0 | - | 21µM
COc1cc2c(cc1OC)[C@H](C)N(C(=O)NCc1ccccc1)CC2 | 0 | 7.3µM | - | 0 | 23µM
COCC1CCN(C(=O)c2cc(COc3ccc4c(c3)CCCC4)on2)C1 (stereo not given) | 0 | 0 | 0 | 0 | ?
COc1cc(OC)cc(-c2nnc(SCC(=O)NCc3cccs3)o2)c1 | 0 | 0 | 0 | 0 | 0
CC1=C(C(=O)N2CCOCC2)CC(CC(=O)NC2CCCCC2)C(=O)N1Cc1ccc(C(C)(C)C)cc1 (stereo not given) | - | 20.6µM | - | - | ?
Cc1cc(N2CCOCC2)nc(C(C)C)n1 | 0 | ? | 0 | ? | 0
O=C(Nc1cc(C(F)(F)F)ccc1N1CCOCC1)C1Cc2ccccc2CN1C(=O)c1ccco1 (stereo not given) | 0 | ? | 0 | 0 | 16.4µM
CC(C)CC(=O)NC(=S)Nc1ccc(CN2CCOCC2)cc1 | 4.5µM | 0 | 0 | 0 | 0
Cc1cc(C)c(C#N)c(SCc2nnc(-c3ccccc3[N+](=O)[O-])o2)n1 | 0 | 21µM | 0 | 0 | 26µM
Cc1cccc(C(=O)N/N=C/c2ccc(OCC(=O)N3CCCCC3)cc2)c1 | 0 | 0 | 0 | 0 | ?
CCn1cnc2c(NCCc3cccnc3)nc(C#N)nc21 | - | - | 0 | - | -
O=C1c2ccccc2C(=O)N1c1ccccc1 | - | 0 | - | - | 0
SMILES | RORg inh | TDP1 cell noCPT | TDP1 block | Gal4-VP16 FLuc | TDP1 cell CPT
CC(C)c1nc(SCC(=O)Nc2cccc(C(F)(F)F)c2)c2c(=O)n(C)c(=O)n(C)c2n1 | ? | 3.7µM | 0 | ? | 4.6µM
COc1ccc(-c2noc(-c3ccc(N4CCCC4)c([N+](=O)[O-])c3)n2)cc1OC | - | 0 | 0 | - | ?
CC1CCCN(S(=O)(=O)c2ccc(NC(=O)Cc3ccc(S(=O)(=O)N4CCOCC4)s3)cc2)C1 (stereo not given) | - | 18µM | - | - | ?
COC(=O)C1=C(C)N(Cc2ccccc2)C(=NCCCCO)N[C@H]1c1ccccc1 | 0 | ? | - | 0 | ?
COc1ccc(CCCNC(=O)C2CCC(=O)N(CCc3cccc(F)c3)C2)cc1 (stereo not given) | 0 | ? | 0 | 0 | 23.1µM
CNC(=O)CSc1nc(-c2ccccc2)c(-c2ccccc2)o1 | 0 | ? | 0 | 0 | 0
CCCc1cc2c(=O)c(-c3ccccn3)coc2cc1OC | 0 | 8.2µM | - | 0 | ?
CC(=O)c1cc(-c2ccc(F)cc2)n(CC(=O)Nc2cc(C)cc(C)c2)c1C | - | ? | 0 | - | ?
CCn1cc(C(=O)NCc2ccccc2Cl)c(=O)c2cc(S(=O)(=O)N3CCOCC3)ccc21 | - | 0 | 0 | - | 0
Cc1ccc(-c2nn(CC(=O)NC3CCCCC3)c3c2cnc2ccc(F)cc23)cc1C | - | 0 | 0 | - | 0
C=Cc1ccc(N=Cc2c(O)ccc3ccccc23)cc1 | 0 | 0 | - | 0 | ?
CN1C(=O)CC(Sc2ccccc2C(=O)O)C1=O (stereo not given) | 0 | 0 | 0 | 0 | 0
Cc1ccc(S(=O)(=O)N(C)C[C@H]2Oc3cc(C#Cc4ccccc4)ccc3S(=O)(=O)N([C@H](C)CO)C[C@@H]2C)cc1 | - | 9.2µM | - | - | 10.3µM
COc1ccc(C)cc1-n1nnnc1SCC(=O)Nc1cccnc1Cl | ? | 20.6µM | 0 | ? | ?
O=C(COc1ccc(Cl)cc1Cl)NC(=S)Nc1ccc(CN2CCOCC2)cc1 | 16µM | 0 | 0 | ? | 0
COc1cccc(-c2nc(SCc3cc(=O)c4ccc(C)c(C)c4[nH]3)n[nH]2)c1 | - | 8.2µM | 0 | - | ?
COC(=O)c1ccc(Cn2c(SCC(=O)NCc3ccccc3)nc3ccccc32)cc1 | - | 23µM | 0 | - | 21µM
CCOc1ccc(NCC(=O)N/N=C/C=C/c2ccccc2)cc1 | ? | ? | 0 | ? | ?
COCc1cc(/C=N\NC(=O)COc2ccc(Cl)cc2)ccc1OC | 0 | ? | 0 | 0 | 0
CCn1cc(C(=O)NCc2ccccc2Cl)c(=O)c2cc(S(=O)(=O)N3CCCCCC3)ccc21 | - | 21µM | 0 | - | ?
COc1ccccc1N1CCN(C(=O)CSc2nc(N)cc(=O)[nH]2)CC1 | 0 | 0 | 0 | 0 | ?
O=C(O)/C=C/c1cn(Cc2ccccc2)nc1-c1ccccc1 | 0 | 0 | 0 | 0 | 0
O=Cc1c[nH]c2cccc(OCc3ccccc3)c12 | - | 23µM | 0 | - | ?
Clc1ccc(CSc2nnc(NC3=NCCCCC3)s2)cc1 | 0 | 10.3µM | 0 | 0 | ?
O=C(CSc1nnc(Cn2nnc3ccccc32)o1)N(Cc1ccc(Cl)cc1)c1ccccc1 | 0 | 7.3µM | 0 | ? | 7.3µM
SMILES | RORg inh | TDP1 cell noCPT | TDP1 block | Gal4-VP16 FLuc | TDP1 cell CPT
CCCc1nc2ccccc2c(=O)n1CC(=O)c1ccc(OC)cc1 | 0 | ? | - | 0 | 0
O=C(CSc1nnc(COc2ccccc2)o1)N1CCN(c2ccccc2)CC1 | 0 | ? | 0 | 0 | 0
CN(C)c1ccc(NC(=O)c2cccc(N3C(=O)CCC3=O)c2)cc1 | 0 | 0 | 0 | ? | 0
COc1cccc(CC2(CO)CCCN(Cc3ccc(-c4ccco4)cc3)C2)c1 (stereo not given) | 0 | 21µM | - | 0 | 23µM
CCCCN(C(=O)CSc1nnc(Nc2ccc(C)c(C)c2)s1)c1c(N)n(Cc2ccccc2)c(=O)[nH]c1=O | 0 | ? | 0 | 0 | 18µM
CC1CC(C)CN(S(=O)(=O)c2ccccc2[N+](=O)[O-])C1 (stereo not given) | 0[10 µM] | 13µM | 0 | 0 | 13µM
O=C(c1cc(C(F)(F)F)cc(C(F)(F)F)c1)N1CCC2(CC1)CCN(c1ccncc1)CC2 | 0 | 18.4µM | - | 0 | 25.9µM
Cc1ccccc1C(C(=O)NC1CCCCC1)N(C(=O)CNC(=O)c1ccco1)c1cccnc1 (stereo not given) | 0 | 0 | 0 | 0 | ?
Cc1cccc(-c2nnc(SCC(=O)N3c4ccccc4CCc4ccccc43)n2C)c1 | 0[10 µM] | 23µM | 0 | 0 | ?
CCON1C(=O)C(C)(C)N(OCC)C(=O)C1(C)C | 0 | 12µM | - | 0 | ?
